Assay outcomes deposited in PubChem by National Center for Advancing Translational Sciences (NCATS).
Compounds with a hit are over-represented: about 0.52% of the library has one in this group of screens.
Vif-A3F inh – Vif-A3F binding inhibition; HeLa A3F-eYFP + Vif (tagged APOBEC3F with the HIV-1 protein that degrades it), YFP fluorescence increase; Potency, µM (top dose mostly 46.1 µM), for the others: at the top dose activity, negative = active; hit rate 0.2% among 390,000; also: % of control where 0% means no effect; nearly all actives have a fitted effect of over 65% in size
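HeLa cells stably expressing Vif plus C-terminally eYFP-tagged A3F were seeded, incubated overnight at 37 deg C, dosed with compound, incubated overnight again at 37 deg C. Yellow fluorescence (Ex 488/Em 500-530) reported blocked Vif-mediated A3F-eYFP degradation.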
Vif-A3G inh – inhibitors of Vif-APOBEC3G interaction. Q9HC16. HeLa A3G-eYFP + Vif (tagged APOBEC3G with the HIV-1 protein that degrades it), YFP fluorescence, overnight. Potency, µM (series often up to 46.1 µM), for inactives: at the highest dose activity, negative = active, hits mostly inhibitors. hit rate 0.076% among 410,000. AID 602310; also: % is scaled to controls: 0 for no effect and ±100 for the full control effect; nearly all actives have a fitted effect of over 60% in size
Target sequence (Q9HC16 whole entry, looked up): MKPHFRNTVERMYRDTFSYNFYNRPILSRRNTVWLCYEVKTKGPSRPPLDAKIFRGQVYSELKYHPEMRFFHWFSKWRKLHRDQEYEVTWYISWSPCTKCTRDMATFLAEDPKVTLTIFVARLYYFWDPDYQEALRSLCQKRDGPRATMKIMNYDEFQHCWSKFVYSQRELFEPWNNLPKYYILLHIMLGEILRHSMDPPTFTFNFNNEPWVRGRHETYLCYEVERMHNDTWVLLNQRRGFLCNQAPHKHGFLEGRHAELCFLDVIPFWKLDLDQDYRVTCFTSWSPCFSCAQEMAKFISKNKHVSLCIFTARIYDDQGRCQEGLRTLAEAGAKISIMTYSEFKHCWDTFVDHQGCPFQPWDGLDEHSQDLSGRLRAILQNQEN
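Read-out is eYFP fluorescence (Ex 488/Em 500-530) from Vif-expressing HeLa A3G-eYFP cells; more signal means A3G escaped Vif-mediated degradation. Cells plated overnight, compound pinned in, incubated overnight at 37 deg C.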
Epigenetic reg – derepresses silenced GFP reporter in murine cells; AID 1865; Potency, µM (highest dose often 53.9 µM), inactives show top-dose GFP activation, hits mostly activators; murine LDR cells, GFP reporter derepression, 30 h; hit rate 0.2% among 280,000; also: % of control where 0% means no effect; nearly all actives have a fitted effect of over 60% in size
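Readout is the number of GFP-expressing murine LDR cells, counted by cytometry following washing. Cells were treated with compound for 30 h at 37 C; the stably integrated CMV-GFP locus is normally silent.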
PINK1 modulator – PINK1 expression modulation. PINK1 immunofluorescence, high-content cytometry, 24 h. Potency, µM (titrated, usually from 76.6 µM), for inactives: at the highest dose activation (PINK1 increase), most hits filed as activators. hit rate 0.2% among 410,000. AID 624263; active = well fitted activation curve with a large enough effect; inconclusive = small, poorly fitted or top-dose-only effect; cell line not stated here; also: % of control where 0% means no effect; nearly all actives have a fitted effect of over 65% in size
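Readout is PINK1 immunofluorescence, quantified alongside mitochondrial, cell and nuclear markers by laser-scanning microplate cytometry. Cells from a stable line were exposed to compound titrations (5 concentrations) for 24 hours, with CCCP controls.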
Starred values were filed as active, the others as inactive; u = inconclusive; x = no result given; ! = not active in a repeat; [ ] = another dose, or the depositor's remark. Unless noted, calls follow the shape of the dose curve; as a rule, active = well fitted curve in the direction sought with a large enough effect; inconclusive = small, poorly fitted or top-dose-only effect, or another doubt; inactive = no such curve, though single readings can be large; an effect the other way counts as inactive or inconclusive. Potency is read from the fitted curve at half-maximal effect.

SMILES | Vif-A3F inh | Vif-A3G inh | Epigenetic reg | PINK1 modulator
CC(C)(C)c1nc2cc(Cl)c([N+](=O)[O-])cc2o1 | 8.2% | 0.9% | -5.4% | 14.1µM*
O=C/C(=C\Nc1ccccn1)c1nc2ccccc2o1 | 28.2µM* | u | 9.3% | 2.9%[38.3 µM]
CC(=O)Nc1ccc(S(=O)(=O)Nc2nc3ccccc3nc2Nc2ccc(N)cc2)cc1 | 12.6µM* | -6.8% | 1.1% | 0.4%
Cc1cc(-c2ccccc2)c2c3c(c(-c4ccccc4)n2n1)c(=O)n(C)c(=O)n3C | 25.1µM* | u | u | u
COc1ccc2cc(C(=O)C3CCCN(Cc4ccccn4)C3)ccc2c1 (stereo not given) | 28.2µM* | -6.8% | 1.1% | -1.2%
CC(C)OCc1cc(CN2CCN(c3ccccc3)CC2)c(O)c2ncccc12 | -27.4% | -0.6% | 2µM* | 0.7%
Oc1cc(-c2nc3ccccc3s2)cc2c1OCCN(Cc1cccn1-c1ncccn1)C2 | x | x | x | 4.1%
Cc1occc1C(=O)Nc1cccc(-c2nc(CNC(=O)c3ccc(N4CCCCC4)cc3)c(C)o2)c1 | x | x | x | 0.7%
O=C(NC(=S)NNC(=O)c1ccccc1O)c1ccc(F)cc1 | 1.2% | 2.5% | x | -0.7%
C(=C\c1ccncc1)/c1ccncc1 | 0.6% | -0.9% | 1.1% | 1.3%
COc1cnc(-c2ccccn2)nc1Oc1ccccc1Cl | 1.6% | 1.6% | 2.1% | 0.5%
Cc1cc(/C=C2\SC(=S)N(Cc3ccco3)C2=O)c(C)n1-c1ccccc1 | 20µM* | u | u | 2.8%
O=C(Cc1c(F)cccc1Cl)Nc1ccon1 | 7.3% | 0.8% | -1.2% | 7.94µM*
CC(=O)N1CCN(c2nc3cc(C)ccc3cc2CN(C(=O)c2cccc3ccccc23)C2CC2)CC1 | x | x | x | -0.5%
COc1cccc(-c2nc3cc(SC)ccc3cc2CN(C(=O)c2csc(C)n2)C2CC2)c1 | x | x | x | 0.7%
COc1ccccc1C(=O)N[C@@H]1c2ccccc2C2(CCN(Cc3ccc(C)o3)CC2)[C@H]1O | x | x | x | 1.2%
Cc1ncc(-c2ccc(F)cc2)c(C2CCCN(Cc3cccc(O)c3)C2)n1 (stereo not given) | x | x | x | 0.9%
O=C(N/N=C/c1ccc([N+](=O)[O-])o1)C(O)c1ccccc1 (stereo not given) | 1.4% | -21.2% | 0.0% | 44.7µM*
CCn1c2ccc(F)cc2c2nnc(NN)nc21 | 2.0% | -0.4% | -1.0% | 8.4%
COC(=O)c1c(OCc2cccnc2)cc(=O)n2c1CCN(C(=O)c1ccc(OC)c(F)c1)CC2 | x | x | x | 0.8%
CCn1c2ccccc2c2cc(NC(=O)c3ccc(Br)o3)ccc21 | -13.4% | u | 14.1µM* | 0.6%
N#C/C(=C\c1ccc(Cl)cc1)c1nc2ccccc2[nH]1 | -4.3% | -5.7% | 4.8% | 4.3%
COC(=O)[C@@H]1CCCN1Cc1ccc2c(c1)CN(Cc1coc3ccccc3c1=O)CCO2 | x | x | x | -0.9%
CCc1nnc(NC(=O)Nc2ccc(Cl)cc2)s1 | 0.4% | 0.3% | 0.0% | 0.9%
O=C(NCC1Cc2cc(F)cc(-c3cnccn3)c2O1)c1cccc(-c2ccccc2F)c1 (stereo not given) | x | x | x | 1.0%
SMILES | Vif-A3F inh | Vif-A3G inh | Epigenetic reg | PINK1 modulator
CC(=O)Nc1ccc2nc(NC(=O)c3ccco3)sc2c1 | -2.4% | -3.1% | x | 1.3%
COc1ccccc1CCNc1ncnc2sc(C(=O)N3CCCN(C=O)CC3)c(C)c12 | x | x | x | 1.2%
COc1ccc(/C=C(\C#N)c2nc(-c3cc4c(ccc5ccccc54)oc3=O)cs2)cc1O | -12.4% | -2.7% | 12.6µM* | 0.1%
CC(C)OC(=O)c1cc(C(=O)c2cc(Br)ccc2O)coc1=N | u | -19.7% | u | 0.0%
Cc1csc2ncnc(NNC(=O)c3ccc(Cl)cc3)c12 | 3.5% | 0.9% | 35.5µM* | 1.9%
CC1CCCC/C1=N\NC(=S)Nc1cccnc1 (stereo not given) | -6.6% | 10.2% | -0.1% | -1.5%
O=C(NCC1Cc2cc(F)cc(-c3cccnc3)c2O1)c1cnn(-c2ccccc2)c1 (stereo not given) | x | x | x | 1.8%
CCOC(=O)c1c(NC(=O)c2ccn(CC)n2)sc2c1CCCC2 | -9.2% | -2.1% | 0.9% | 10µM*
CCC(CO)[n+]1c(C)cc(/C=C2\Sc3ccccc3N2Cc2ccccc2)cc1C (stereo not given) | 11.2µM* | 12.6µM* | u | 11.2µM*
Cc1ccc(C)c(C(C)NC(=S)NCc2ccc(F)cc2)c1 (stereo not given) | 11.2µM* | -0.8% | x | u
Cc1ccc2nc(N/N=C/c3ccccc3F)nc(-c3ccccc3)c2c1 | -12.0% | -5.0% | 0.0% | 2.9%
CCOc1ccc(CN2CCOc3ccc(C(O)c4cccnc4)cc3C2)cc1 (stereo not given) | x | x | x | 0.3%
CCCCCCCCCN(CCCCCCCCC)c1ccc(/C=C/c2ccnc3ccccc23)cc1 | x | 1.2% | x | 0.6%
Cc1ccccc1C1(CC(=O)N2CC3(C)CC2CC(C)(C)C3)CC(=O)N(Cc2cccnc2)C1=O (stereo not given) | x | x | x | 0.3%
COc1cc(-c2noc(C)c2-c2ccc3[nH]ccc3c2)cc(OC)c1OC | -1.1% | 14.1µM*! | x | 6.1%
CCN(c1ccc(N=Cc2c(O)n(Cc3ccc(OC)cc3)c(=O)c3ccccc23)cc1)C(C)C | -868.8% | u | 2µM* | 2.2%
Cc1ccccc1CN1CCN(Cc2ccccc2C(F)(F)F)CC1 | -16.4% | -4.0% | 0.7% | 10µM*
N#C/C(=N\Nc1cccc([N+](=O)[O-])c1)C(=O)c1ccc(Br)cc1 | 8.8% | -15.3% | -0.6% | 4.47µM*
Cc1cc2nc(/C(C#N)=C\c3ccc(-c4ccccc4C(=O)O)o3)[nH]c2cc1C | -319.1% | 8.0% | x | 1.6%
O=C(Cc1c[nH]c2ccccc12)N1CCC(n2c(C3CCCO3)nc3cc(C(F)(F)F)ccc32)CC1 (stereo not given) | x | x | x | -0.4%
COc1ccccc1C1CN(Cc2c(C)nc3sccn23)Cc2ccccc2O1 (stereo not given) | x | x | x | 1.5%
CCN(CC)c1ccc(/C=C/c2ccc3ccccc3n2)cc1 | x | 3.5% | x | u
CCOC(=O)/C(C#N)=N\Nc1cc(Cl)ccc1OC | 10µM* | -4.8% | u | 11.0%
CCC(=O)N/C(N)=N/c1nc(C)c2cc(OC)ccc2n1 | -0.3% | -0.3% | -1.1% | 3.55µM*
Brc1ccccc1C1CC(c2ccccc2)=Nc2ccccc2N1 (stereo not given) | u | -8.7% | -1.9% | 3.5%
CN(C)c1ccc(/C=C/c2ccnc3ccccc23)cc1 | x | 11.2µM* | x | 8.2%
Cc1ccc(-c2nc3sc(C#N)c(N)n3c(=O)c2C#N)cc1 | 6.31µM* | -6.4% | u | u
Cc1cccc(C)c1OCC(=O)Nc1nonc1-c1ccc(Br)cc1 | x | x | -1.7% | u
Oc1cc(-c2nc3ccccc3s2)cc2c1OCCN(Cc1cccn1-c1ccccn1)C2 | x | x | x | -0.2%
